The record followed here is PubChem BioAssay (EPA / NIEHS).

Calls of active or inactive are those of the source. Rule for the calls: active = hit-call score of the fitted dose curve at least 0.9, where 1 is the maximum; inactive = score below 0.9.

This experiment is described as follows: Tanguay_ZF_120hpf_MO24: Oregon State University Tanguay Lab 24 Hour Post-fertilization zebrafish Assay for Mortality (AID 2284389). The protocol: Tanguay_ZF_120hpf is a whole embryo, multiplexed endpoint assay using zebrafish larvae exposed for 120 hours post fertilization on a 96-well plate.Tanguay_ZF_120hpf_MO24 is one of one assay component(s) measured or calculated from the Tanguay_ZF_120hpf assay. It is designed to make measurements of zebrafish development as detected with brightfield microscopy of developing zebrafish embryos.Data from the assay component Tanguay_ZF_120hpf_MO24 was analyzed into 1 assay endpoints. This assay endpoint, Tanguay_ZF_120hpf_MO24, was analyzed in the positive analysis fitting direction relative to DMSO as the negative control and baseline of activity. Using a type of viability reporter, gain-of-signal activity can be used to understand changes in developmentals as they relate to the whole embryo. To generalize the intended target to other relatable targets, this assay endpoint is annotated to the zebrafish development intended target family, where the subfamily is embryonic mortality.
Zebrafish husbandry: Tropical 5D wild-type adult zebrafish were housed in at an approximate density of 1000 per 100 gallon tank at the Sinnhuber Aquatic Research Laboratory, Oregon State University, Corvallis, OR. Each tank was kept at standard laboratory conditions of 28C on a 14-h light/10-h dark photoperiod in fish water consisting of reverse osmosis water supplemented with a commercially available salt (Instant Ocean). Spawning funnels were placed into the tanks the night prior, and embryos were collected and staged. To increase bioavailability, the chorion was enzymatically removed using pronase (63.6mg/ml, >/= 3.5U/mg, Sigma-Aldrich: P5147) at 4 hours post fertilization (hpf) using a custom automated dechorionator.Chemical exposures: Six hpf dechorionated embryos were placed 1 embryo per well in a 96-well plate prefilled with 90 ul of EM using automated embryo placement systems (AEPS). Ten microliters of each row of dilution plate 2 was added to 2 exposure plates. The final DMSO concentration used was 0.64% (vol/vol). Thirty-two embryos were also exposed to 5uM trimethyltin chloride (positive control). Plates were sealed to prevent evaporation and foil covered to reduce light exposure and kept in a 28C incubator. Embryos were statically exposed until 120 hpf. At 24 hpf, embryos were assessed for photomotor response using a custom photomotor response analysis tool (PRAT) and for developmental toxicity endpoints (MO24: mortality at 24 hpf, DP: developmental progression, SM: spontaneous movement, and NC: notochord distortion). At 120 hpf, locomotor activity was measured using Viewpoint Zebralab and assessed for 13 endpoints. Zebrafish acquisition and analysis program (ZAAP), a custom program designed to inventory, acquire, and manage zebrafish data, was used to collect developmental endpoints as either present or absent (i.e., binary responses were recorded). If mortality occurred for an embryo (at either 24 or 120 hpf), the non-mortality endpoints were not measured.
As to `FC(F)(F)C(F)(F)C(F)(F)C(F)(F)C(F)(F)C(F)(F)I`, the call was inactive.
In the case of `FC(F)(F)COC(OCC(F)(F)F)OCC(F)(F)F`, the compound was called inactive.
With `OCCC(F)(F)C(F)(F)C(F)(F)C(F)(F)F`, the outcome was inactive.
Same read-out and setting: the value for `OC(O)(C(F)C(O)(O)C(F)(F)F)C(F)(F)F` was “inactive”.
On the same count and under the same terms, the value for `FC(F)C(F)(F)COCC1CO1` (stereo not given) was “inactive”; that for `NCC(F)(F)C(F)(F)C(F)(F)C(F)(F)F` was “inactive”.
Usually AC50 stands for the concentration giving half of the maximal activity seen. As for `O=C(Cl)C(F)(F)C(F)(F)C(F)(F)C(=O)Cl`, the AC50 is 57.3 µM (active).
As for `FC(F)=C(F)C(F)(F)C(F)(F)C(F)(F)C(F)(F)C(F)(F)C(F)(F)F`, the outcome was inactive.
Same read-out and setting: the value for `O=S(=O)(O)CCC(F)(F)C(F)(F)C(F)(F)C(F)(F)C(F)(F)C(F)(F)F` was “inactive”; that for `C[Si](C)(C)C(F)(F)C(F)(F)C(F)(F)F` was “inactive”.
